In the supplement of paper PMC10981050:
Several values for one entry are separate records, joined by “and”; a condition that tells them apart may be missing. Equal entries are not always repeated. Structures can show the parent of a compound that is named as a salt.

How the values were obtained:
Test in all cases: cell viability relative to vehicle control; higher = less cytotoxic
Conditions in all cases: 10 µM
K562 = test system: K562
In short: (§1)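 Mutant clones made by CRISPR editing and their isogenic wild-type counterparts, from four leukaemia lines, were exposed to a single 10 µM dose of each library compound for 48 h. The supernatant was then removed and CellTiter-Glo luminescence was read. Viability was reported as percent of the on-plate vehicle control.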

MARIMO = test system: MARIMO
In short: as §1

MOLM14 = test system: MOLM14
In short: as §1

OCI-AML2 = test system: OCI-AML2
In short: as §1

Structure (SMILES) | cell viability (K562; SRSF2 genotype: SRSF2 P95H/wt) | cell viability (K562; SRSF2 genotype: SRSF2 wt/wt) [%] | cell viability (MARIMO; SRSF2 genotype: SRSF2 P95H/wt) [%] | cell viability (MARIMO; SRSF2 genotype: SRSF2 wt/wt) [%] | cell viability (MOLM14; SRSF2 genotype: SRSF2 P95H/wt) [%] | cell viability (MOLM14; SRSF2 genotype: SRSF2 wt/wt) [%] | cell viability (OCI-AML2; SRSF2 genotype: P95H/wt) [%] | cell viability (OCI-AML2; SRSF2 genotype: wt/wt) [%]
CC[C@@]1(O)C(=O)OCc2c1cc1n(c2=O)Cc2cc3cc(O)ccc3nc2-1 [10-Hydroxycamptothecin] | 8.49% and 21.1% | 9.32 | 4.98 | 3.83 | 0.7 | 0.58 | 0.54 | 1.46
CC1(C)S[C@@H]2[C@H](NC(=O)C(C(=O)O)c3ccccc3)C(=O)N2[C@H]1C(=O)O (stereo not given in full) [Carbenicillin disodium] | 93.2% and 88.7% | 97.2 | 90.3 | 98.8 | 98.6 | 95.4 | 95 | 93
CCCCCC(O)C=CC1C(O)CC(=O)C1CCCCCCC(=O)O (stereo not given) [Alprostadil(Caverject)] | 69.3% and 64.4% | 84.2 | 82.4 | 73.2 | 50.1 | 22.4 | 80.3 | 62.1
COc1cc2nc(N3CCN(C(=O)c4ccco4)CC3)nc(N)c2cc1OC [Prazosin HCl] | 99.9% and 102% | 102 | 96.8 | 103 | 101 | 97 | 102 | 95.6
CC(=O)Oc1c(C)c(C)c2c(c1C)CCC(C)(CCC[C@H](C)CCC[C@H](C)CCCC(C)C)O2 (stereo not given in full) [Vitamin E Acetate] | 105% and 103% | 106 | 102 | 103 | 103 | 106 | 105 | 94.2
O=c1cc(-c2ccc(O)c(O)c2O)oc2ccccc12 | – | 69.2 | 98.5 | 87.9 | 81.8 | 68.4 | 108 | 105
CC[C@H]1OC(=O)[C@H](C)[C@@H](O[C@H]2C[C@@](C)(OC)[C@@H](O)[C@H](C)O2)[C@H](C)[C@@H](O[C@@H]2O[C@H](C)C[C@H](N(C)C)[C@H]2O)[C@](C)(O)C[C@@H](C)C(=O)[C@H](C)[C@H]2OC(=O)O[C@@]21C [Erythromycin Cyclocarbonate] | 101% and 103% | 92.5 | 98.3 | 101 | 104 | 99.5 | 99 | 101
Nc1ccc(O)c(C(=O)O)c1 [Mesalamine (Lialda)] | 94.9% and 87.4% | 90.1 | 89.8 | 94.7 | 87.3 | 92.1 | 97.2 | 100
C/C1=C2N=C(/C=C3N=C(/C(C)=C4\[N-]C(C(CC(N)=O)C4(C)CCC(=O)NCC(C)OP(=O)([O-])OC4C(CO)OC(n5cnc6cc(C)c(C)cc65)C4O)C4(C)N=C1C(CCC(N)=O)C4(C)CC(N)=O)C(CCC(N)=O)C\3(C)C)C(CCC(N)=O)C/2(C)CC(N)=O.[CH3-].[Co+3] (stereo not given) [Methylcobalamin] | 89.6% and 88.5% | 101 | 88.4 | 88.6 | 90.8 | 94.3 | 95.2 | 97
O=C(NCCCNc1nc(Nc2cccc(CN3CCOCC3)c2)ncc1C1CC1)C1CCC1 | 74.5% and 95.7% | 84.8 | 69.5 | 74.1 | 8.31 | 6.65 | 17.8 | 21.4
CC/C(=C(\c1ccc(O)cc1)c1ccc(OCCN(C)C)cc1)c1ccccc1 [4-Hydroxytamoxifen] | 27.4% and 32.6% | 28 | 55.8 | 53.5 | 32.9 | 27.8 | 22.6 | 39.5
Cc1ccc(S(=O)(=O)Cc2nc(-c3ccc(C(=O)NCc4cccnc4)cc3)oc2C)cc1 | 30% and 20.2% | 26 | 21.2 | 37.2 | 12.1 | 2 | 5.44 | 5.6
CCC(=O)Nc1cccc(Oc2nc(Nc3ccc(N4CCN(C)CC4)cc3OC)ncc2Cl)c1 | 90.9% and 97.3% | 90.6 | 70.3 | 68.3 | 39.9 | 40.7 | 61.2 | 59.2
COc1ccc(-c2coc3cc(O)cc(O)c3c2=O)cc1 [Biochanin A (4-Methylgenistein)] | 97.6% and 85.7% | 85.2 | 79.3 | 90 | 96.5 | 91.3 | 82.5 | 79.5
Cc1cc(C(O)=C2C(=O)C(=O)N(CCCN3CCOCC3)C2c2ccncc2)ccc1OCc1ccccc1 (stereo not given) | 96.1% and 98.6% | 102 | 93.9 | 92.6 | 107 | 96.5 | 103 | 94.2
COc1cc2c[n+](C)c3c4cc5c(cc4ccc3c2cc1OC)OCO5 [Nitidine Chloride] | – | 46.1 | 38.6 | 34.6 | 0.55 | 0.7 | 0.61 | 0.76
c1nc2c(NC3CCCCC3)nc(Nc3ccc(N4CCOCC4)cc3)nc2[nH]1 [Reversine] | – | 70.6 | 38 | 33.8 | 9.79 | 7.29 | 10.8 | 16.3

Structure (SMILES) | cell viability (K562; SRSF2 genotype: SRSF2 P95H/wt) | cell viability (K562; SRSF2 genotype: SRSF2 wt/wt) [%] | cell viability (MARIMO; SRSF2 genotype: SRSF2 P95H/wt) [%] | cell viability (MARIMO; SRSF2 genotype: SRSF2 wt/wt) [%] | cell viability (MOLM14; SRSF2 genotype: SRSF2 P95H/wt) [%] | cell viability (MOLM14; SRSF2 genotype: SRSF2 wt/wt) [%] | cell viability (OCI-AML2; SRSF2 genotype: P95H/wt) [%] | cell viability (OCI-AML2; SRSF2 genotype: wt/wt) [%]
NC(=O)c1ccc[n+]([O-])c1 [Nicotinamide N-oxide] | 110% | 111 | 107 | 109 | 98.7 | 105 | 112 | 101
COc1ccc(N2C(=O)/C(=C\c3ccc([N+](=O)[O-])s3)SC2=S)cc1 | – | 66.2 | 71.8 | 52.8 | 36.7 | 58.2 | 0.66 | 5.17
O=C(O[C@@H]1Cc2c(O)cc(O)cc2O[C@H]1c1cc(O)c(O)c(O)c1)c1cc(O)c(O)c(O)c1 [Gallocatechin gallate] | – | 71 | 91.1 | 91.7 | 77.3 | 67.3 | 94.1 | 87.8
CO/N=C(\C(=O)N[C@@H]1C(=O)N2C(C(=O)[O-])=C(C[N+]3(C)CCCC3)CS[C@H]12)c1csc(N)n1 [Cefepime Dihydrochloride Monohydrate] | 101% and 102% | 106 | 96.3 | 109 | 105 | 107 | 104 | 113
Cc1cc(O)cc(O)c1 [Orcinol] | 110% and 104% | 104 | 100 | 98.8 | 113 | 107 | 98.7 | 107
CCCc1ccc(OCC(=O)N(Cc2nc(-c3cccnc3)no2)C(C)C)cc1 | 87.5% and 91.9% | 91.3 | 81.5 | 90.4 | 85.6 | 96 | 77.4 | 83.9
COC1=C(OC)C(=O)C(CCCCCCCCCCO)=C(C)C1=O [Idebenone] | 78.7% and 86.7% | 86.9 | 85.6 | 89.6 | 88 | 88.7 | 68.8 | 75.2
Cc1coc2c1C(=O)C(=O)c1c-2ccc2c1CCCC2(C)C [Tanshinone IIA (Tanshinone B)] | – | 52.2 | 98.2 | 89 | 88.8 | 79.7 | 84.1 | 83.3
COc1cc([C@@H]2c3cc4c(cc3[C@@H](O[C@@H]3O[C@@H]5CO[C@@H](C)O[C@H]5[C@H](O)[C@H]3O)[C@H]3COC(=O)[C@H]23)OCO4)cc(OC)c1O [Etoposide (VP-16)] | – | 82 | 7.2 | 6.84 | 15.3 | 4.31 | 13 | 14.8
CCN(C)S(=O)(=O)Nc1ccc(F)c(C(=O)c2c[nH]c3ncc(-c4cnc(C5CC5)nc4)cc23)c1F | – | 59.2 | 83.6 | 87.5 | 79.3 | 92.7 | 91.5 | 84.7
O=C(O)C(=O)O.[NH-]C1CCCCC1[NH-].[Pt+2] (stereo not given) [Oxaliplatin (Eloxatin)] | – | 72.8 | 22 | 62 | 56.1 | 48.2 | 23.8 | 62.9
c1cc(-c2cnn3cc(-c4ccc(OCCN5CCCCC5)cc4)cnc23)ccn1 [Dorsomorphin (Compound C)] | – | 64.1 | 73.8 | 80.9 | 16.4 | 10.9 | 33.1 | 36.2
C[C@H]1O[C@@H](O[C@H]2CC[C@@]3(C)[C@@H](CC[C@]4(C)[C@@H]3C=C[C@]35OC[C@@]6(CCC(C)(C)C[C@H]63)[C@@H](O)C[C@]54C)[C@]2(C)CO)[C@H](O)[C@@H](O[C@@H]2O[C@H](CO)[C@@H](O)[C@H](O)[C@H]2O)[C@H]1O [Saikosaponin A] | – | 23.1 | 40.9 | 46.1 | 23.8 | 28.7 | 42.2 | 45
COc1ccc(F)c(F)c1C(=O)c1cnc(NC2CCN(S(C)(=O)=O)CC2)nc1N | – | 54.3 | 11.3 | 12.1 | 1.28 | 0.27 | 3.74 | 15.6
NC(=O)c1cccc(-c2cc(Nc3ccc(OC(F)(F)F)cc3)ncn2)c1 | – | 26.8 | 70.1 | 58.7 | 102 | 102 | 43.7 | 55.3
O=C1NC(=O)[C@@H](c2cn3c4c(cccc24)CCC3)[C@@H]1c1c[nH]c2ccccc12 [ARQ 197 (Tivantinib)] | – | 37 | 6.87 | 9.91 | 17.9 | 4.13 | 12.1 | 15.4
